In the supplement of paper PMC9262897, “Low-cost anti-mycobacterial drug discovery using engineered E. coli” (Nature Communications, 2022):
Where a name gives a salt, the structure may show the parent alone. ± gives the standard deviation of the averaged measurements.

Experiments:
Test in all cases: growth (OD600 after 10 h); higher = more growth (less inhibition)
[1] = test system: E. coli TESEC Alr+ wild-type control; settings: compound 0.1 mM; raw OD600 reference: median of DMSO wells 0.241, cell-free background 0.041
Description: (§1)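 TESEC Mtb Alr E. coli, or the Alr+ wild-type control, in 384-well plates with Prestwick library compounds at 0.1 mM and 1% DMSO, across arabinose induction levels of 1E3 to 1E7 nM. Growth is read as OD600 after 10 h at 37 °C in triplicate biological replicates.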

E. coli TESEC Mtb Asd = settings: compound 0.1 mM
Description: (§2)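 TESEC E. coli strains in which the native enzyme is deleted and replaced by arabinose-inducible Mtb Asd, DapB, CysH or TrpD, each grown in its selective medium. Strains were screened against the Prestwick library at 0.1 mM and 1% DMSO in 384-well format at low and high arabinose induction. Growth is read as OD600 after 10 h in triplicate.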

E. coli TESEC Mtb DapB = settings: compound 0.1 mM
Description: as §2

[2] = test system: E. coli TESEC Alr+ wild-type control; settings: compound 0.1 mM; raw OD600 reference: median of DMSO wells 0.49, cell-free background 0.052
Description: (§3)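 TESEC Mtb Alr E. coli (ΔaraC ΔtolC ΔentC Δalr ΔdadX, arabinose-inducible Mtb Alr) or the Alr+ wild-type control strain, grown in defined M9-fructose medium without D-alanine in 96-well plates with Prestwick library compounds at 0.1 mM and 1% DMSO. Low Alr induction is 0.1 µM arabinose and high induction is 10 mM arabinose.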

E. coli TESEC Mtb Alr [3] = settings: compound 0.1 mM
Description: as §3

E. coli TESEC Mtb Alr [4] = settings: compound 0.1 mM; remark: listed apart in the source
Description: as §1

[5] = arabinose induction (level): High, raw OD600 reference: median of DMSO wells 0.331, cell-free background 0.041
[6] = arabinose induction (level): Low, raw OD600 reference: median of DMSO wells 0.417, cell-free background 0.041
[7] = arabinose induction (level): High, raw OD600 reference: median of DMSO wells […], cell-free background 0.041
[8] = arabinose induction (level): Low, raw OD600 reference: median of DMSO wells 0.227, cell-free background 0.041
[9] = arabinose 100 nM, raw OD600 reference: median of DMSO wells 0.413, cell-free background 0.052
[10] = arabinose 10000000 nM, raw OD600 reference: median of DMSO wells […], cell-free background 0.052
[11] = arabinose 1000 nM, raw OD600 reference: median of DMSO wells 0.294, cell-free background 0.041
[12] = arabinose 10000 nM, raw OD600 reference: median of DMSO wells 0.264, cell-free background 0.041
[13] = arabinose 100000 nM, raw OD600 reference: median of DMSO wells 0.201, cell-free background 0.041
[14] = arabinose 1000000 nM, raw OD600 reference: median of DMSO wells 0.193, cell-free background 0.041
[15] = arabinose 10000000 nM, raw OD600 reference: median of DMSO wells 0.146, cell-free background 0.041

Structure (SMILES) | growth [1] | growth (E. coli TESEC Mtb Asd; [5]) | growth (E. coli TESEC Mtb Asd; [6]) | growth (E. coli TESEC Mtb DapB; [7]) | growth (E. coli TESEC Mtb DapB; [8]) | growth [2] | growth (E. coli TESEC Mtb Alr [3]; [9]) | growth (E. coli TESEC Mtb Alr [3]; [10]) | growth (E. coli TESEC Mtb Alr [4]; [11]) | growth (E. coli TESEC Mtb Alr [4]; [12]) | growth (E. coli TESEC Mtb Alr [4]; [13]) | growth (E. coli TESEC Mtb Alr [4]; [14]) | growth (E. coli TESEC Mtb Alr [4]; [15])
CC(=O)Nc1ccc(OCC(O)CNC(C)C)cc1 (centres undefined) [Practolol] | 0.244 ± 0.0047 | 0.408 ± 0.04 | 0.424 ± 0.027 | 0.177 ± 0.0065 | 0.22 ± 0.025 | 0.643 ± 0.039 | 0.402 ± 0.014 | 0.361 ± 0.0065 | – | – | – | – | –
COc1cc2nc(N3CCN(C(=O)C4CCCO4)CC3)nc(N)c2cc1OC (centres undefined) [Terazosin hydrochloride] | 0.208 ± 0.008 | 0.215 ± 0.012 | 0.431 ± 0.0086 | 0.222 ± 0.02 | 0.219 ± 0.012 | 0.443 ± 0.035 | 0.407 ± 0.01 | 0.259 ± 0.019 | – | – | – | – | –
NC1CCN(c2c(F)cc3c(=O)c(C(=O)O)cn(C4CC4)c3c2Cl)C1 (centres undefined) [Clinafloxacin] | 0.0416 ± 0.0001 | 0.0476 ± 0.0014 | 0.0476 ± 0.0014 | 0.0489 ± 0.0013 | 0.0481 ± 0.00067 | 0.05277 ± 0.00038 | 0.05347 ± 0.0004 | 0.0504 ± 0.00086 | – | – | – | – | –
Cc1ccc(S(=O)(=O)NC(=O)NN2CCCCCC2)cc1 [Tolazamide] | 0.256 ± 0.0047 | 0.293 ± 0.026 | 0.414 ± 0.05 | 0.214 ± 0.0044 | 0.235 ± 0.015 | 0.482 ± 0.053 | 0.398 ± 0.017 | 0.354 ± 0.014 | – | – | – | – | –
C#C[C@]1(OC(C)=O)CC[C@H]2[C@@H]3CCC4=CC(=NO)CC[C@@H]4[C@H]3CC[C@@]21CC (mixture of isomers) [Norgestimate] | 0.134 ± 0.0062 | 0.0829 ± 0.015 | 0.0714 ± 0.019 | – | – | – | 0.263 ± 0.013 | 0.0794 ± 0.012 | 0.123 ± 0.0052 | 0.0585 ± 0.0036 | 0.136 ± 0.0049 | 0.0563 ± 0.0053 | 0.111 ± 0.0098
Oc1c(I)cc(Cl)c2cccnc12 [Clioquinol] | 0.0473 ± 0.0055 | 0.0601 ± 0.0098 | 0.0661 ± 0.016 | 0.0573 ± 0.0004 | 0.0551 ± 0.0021 | 0.0685 ± 0.0091 | 0.0741 ± 0.02 | 0.0669 ± 0.011 | – | – | – | – | –
CC[N+](C)(CC)CCOC(=O)C1c2ccccc2Oc2ccccc21 [Methantheline bromide] | 0.192 ± 0.0029 | 0.223 ± 0.043 | 0.344 ± 0.044 | – | – | – | 0.4172 ± 0.0035 | 0.336 ± 0.013 | 0.269 ± 0.011 | 0.287 ± 0.0031 | 0.18 ± 0.015 | 0.193 ± 0.025 | 0.135 ± 0.007
CCOC(=O)C1=C[C@]2(CC)CCCN3CCc4c(n1c1ccccc41)[C@@H]32 [Vinpocetine] | 0.216 ± 0.0075 | 0.232 ± 0.0031 | 0.379 ± 0.069 | 0.164 ± 0.0032 | 0.191 ± 0.0094 | 0.557 ± 0.044 | 0.4094 ± 0.0032 | 0.337 ± 0.016 | – | – | – | – | –
C[C@@H](O)[C@H]1C(=O)N2C(C(=O)O)=C(SCCNC=N)C[C@H]12 [Imipenem] | 0.216 ± 0.0037 | 0.296 ± 0.1 | 0.37 ± 0.065 | – | – | – | 0.165 ± 0.11 | 0.111 ± 0.011 | 0.282 ± 0.0094 | 0.269 ± 0.0053 | 0.202 ± 0.035 | 0.174 ± 0.0056 | 0.136 ± 0.0047
COc1ccc(-c2ccc3cc(C(=O)O)ccc3c2)cc1C12CC3CC(CC(C3)C1)C2 [Adapalene] | 0.2339 ± 0.00031 | 0.231 ± 0.0037 | 0.298 ± 0.079 | 0.193 ± 0.013 | 0.249 ± 0.028 | 0.483 ± 0.01 | 0.435 ± 0.014 | 0.402 ± 0.085 | – | – | – | – | –
C[N+](C)(C)CCCCCC[N+](C)(C)C [Hexamethonium dibromide dihydrate] | 0.247 ± 0.0066 | 0.344 ± 0.048 | 0.454 ± 0.015 | 0.205 ± 0.014 | 0.233 ± 0.042 | 0.536 ± 0.007 | 0.425 ± 0.0087 | 0.384 ± 0.015 | – | – | – | – | –
CC1=C(CC(=O)O)c2cc(F)ccc2/C1=C\c1ccc([S+](C)[O-])cc1 (centres undefined) [Sulindac] | 0.166 ± 0.0055 | 0.151 ± 0.018 | 0.243 ± 0.012 | – | – | – | 0.364 ± 0.063 | 0.11 ± 0.01 | 0.206 ± 0.0077 | 0.181 ± 0.0019 | 0.125 ± 0.0091 | 0.0898 ± 0.0021 | 0.103 ± 0.0038
CCOC1O[C@H]([C@@H](COCc2ccccc2)OCc2ccccc2)[C@H](OCc2ccccc2)[C@H]1O (some centres undefined) [Tribenoside] | 0.23 ± 0.005 | 0.214 ± 0.023 | 0.199 ± 0.015 | – | – | – | 0.378 ± 0.0058 | 0.0944 ± 0.017 | 0.29 ± 0.008 | 0.255 ± 0.015 | 0.148 ± 0.0075 | 0.0915 ± 0.0035 | 0.154 ± 0.0022
Cn1c(=O)c2nc[nH]c2n(C)c1=O [Theophylline monohydrate] | 0.263 ± 0.0048 | 0.4904 ± 0.0049 | 0.455 ± 0.0057 | – | – | – | 0.406 ± 0.016 | 0.338 ± 0.01 | 0.328 ± 0.018 | 0.283 ± 0.013 | 0.21 ± 0.027 | 0.189 ± 0.0034 | 0.158 ± 0.0078
